Results: PubChem BioAssay AID588726 (The Scripps Research Institute Molecular Screening Center, 2011)
In all, about 360,000 compounds went through this assay and about 8,200 (2.3%) were called active. The sample holds actives, similar compounds and a random draw of the others, so the mix is not that of the screen. Unmarked numbers belong to inactive results. No stated cut-off is given here; in the data, active means inhibition above about 27%; inactive means the rest.

These compounds were tested against Fructose-bisphosphate aldolase (Mycobacterium tuberculosis (strain ATCC 25618 / H37Rv)) (UniProt P9WQA3) (assay: Mtb FBA enzyme inhibitors, primary screen, biochemical, fluorescence, strain H37Rv (AID 588726;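 further: 0% = vehicle and 100% = reference inhibitor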)). Conditions: purified M. tuberculosis FBA, fluorescence read-out, at 1 µM, stronger effect = higher value.
Sequence of Fructose-bisphosphate aldolase (Mycobacterium tuberculosis (strain ATCC 25618 / H37Rv)) (P9WQA3 whole entry, looked up): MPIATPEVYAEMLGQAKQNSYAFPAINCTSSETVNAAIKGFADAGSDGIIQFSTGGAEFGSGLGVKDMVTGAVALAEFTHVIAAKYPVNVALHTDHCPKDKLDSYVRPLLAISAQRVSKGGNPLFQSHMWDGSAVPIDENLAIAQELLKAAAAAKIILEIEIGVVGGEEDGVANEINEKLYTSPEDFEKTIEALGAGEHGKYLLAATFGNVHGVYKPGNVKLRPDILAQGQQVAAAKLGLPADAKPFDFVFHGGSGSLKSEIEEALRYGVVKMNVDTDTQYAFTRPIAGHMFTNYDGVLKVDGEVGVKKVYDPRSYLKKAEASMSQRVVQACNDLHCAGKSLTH

SMILES	inhibition
CCC1CCCCN1CCCNC(=O)c1cc2c(Cl)nc3ccccc3c2s1 (stereo not given)	-4.11%
COCc1cc(=O)oc2cc(NS(=O)(=O)c3ccc(C)cc3)ccc12	62.4% (active)
Cc1oc(C(N)=O)cc1COc1ccc(C(N)=O)cc1	3.54%
O=C(Cc1cccs1)NCc1cccc(C(F)(F)F)c1	2.86%
O=C(NCc1cccc(Cl)c1)C1CCC(=O)N(C2CC2)C1 (stereo not given)	1.48%
COc1ccc(C(CNC(=O)CSc2ccccc2)N2CCOCC2)cc1 (stereo not given)	2.08%
CCc1ccc(OCC(O)CN2CCN(CCO)CC2)cc1 (stereo not given)	-0.21%
O=C1c2ccccc2-c2ccccc2NC1O (stereo not given)	-1.24%
Cn1nc(C(F)(F)F)cc1-c1ccc(/C=C(\C#N)C(=O)c2cccc(C(F)(F)F)c2)s1	0.1%
FC(F)Oc1ccccc1NC(=S)Nc1cccc(Cl)c1Cl	-0.26%
CN(CCC1CCOCC1)C(=O)CC1C(=O)NCCN1Cc1cccc(F)c1 (stereo not given)	5.7%
O=C1N=C(N2CCOCC2)CS1	-1.54%
COc1ccc2ccn(C)c2c1	0%
COc1ccc2c(c1)c1ncn(Cc3ccccn3)c(=O)c1n2C	159% (active)
CC(C)Cc1nnc(N)s1	0.9%
COc1cc2c(cc1OC)C1C(=O)c3cc(OS(C)(=O)=O)c(OC)cc3C1N(C)C2=O (stereo not given)	3.73%
O=C(Nc1ncc2c(n1)-c1ccccc1OC2)c1ccc(Cl)cc1	97.1% (active)
NS(=O)(=O)c1cc(C(=O)OCC(=O)NNC(=O)c2ccccc2)ccc1Cl	-1.72%
CN(C)c1nc(-c2cccnc2)nc(-c2ccc(Cl)cc2)c1C#N	-3.84%
O=C(CN1CCN(C2CCS(=O)(=O)C2)CC1)N1N=C(c2ccc(Cl)cc2)CC1c1ccco1 (stereo not given)	-0.95%
CN1C(C(=O)NCc2ccco2)CC2Cn3c(nc4ccccc43)C21 (stereo not given)	2.79%
CN(C(=O)COC(=O)c1cc(-c2ccco2)nc2ccccc12)C1CCS(=O)(=O)C1 (stereo not given)	4.55%
COc1ccc2c(c1)CC[C@@H]1[C@@H]2CC[C@]2(C)C(=O)CC[C@@H]12	0.88%

SMILES	inhibition
COc1ccc(CNC(=O)c2cc(=O)c3c(C)cc(C)cc3o2)cc1	-0.13%
CC(C)(C)c1ccc(/C=C/C(=O)NCCCn2ccnc2)cc1	1.36%
CCc1nn(CCCC(=O)NCc2ccc(C)cc2)c(=O)c2cc3occc3n12	-0.41%
COC(=O)c1c(NC(=O)CN2C(=O)NC(CCc3ccccc3)C2=O)sc2c1CCCCC2 (stereo not given)	-0.99%
COc1ccc(OCC(=O)N2CCN(C(=O)c3cccs3)CC2)cc1	1.53%
COc1ccc(NC(=O)CN(C)C(=O)c2cc(-c3ccc(C)o3)nc3ccccc23)cc1	71.2% (active)
Cc1ccc(-n2nc(-c3ccco3)cc2C(=O)NCc2cccnc2)cc1	-1.53%
Cc1cc(C)cc(OCC(=O)OCC(=O)NC2CCCC2)c1	-0.07%
Nc1ccc(C(=O)OCC(=O)NC2CCS(=O)(=O)C2)cc1[N+](=O)[O-] (stereo not given)	-2.41%
N#CCc1c[nH]c2ccc([N+](=O)[O-])cc12	-4.4%
CN1C(=O)/C(=C\c2cc(Br)cs2)c2ccccc21	0.16%
CC(C)NC(=O)Nc1cccc2c1O[C@H](CN(C)S(=O)(=O)c1cccs1)[C@@H](C)CN([C@H](C)CO)C2=O	4.46%
CN1OC(COC(=O)c2ccc(Cl)cc2)CC1c1ccccc1 (stereo not given)	0.19%
C/C(O)=C\c1nc(=O)c2c(C)cc(C)nc2n1-c1ccccc1	4.59%
O=C(Cn1nnc(-c2ccccc2)n1)NC(=O)NC1CCCC1	0.56%
Fc1ccc(COc2ccc(-c3nnco3)cc2)cc1	-0.19%
Cc1ccc(N(CC(=O)NC2CCCCC2)C(=O)CCCC(=O)Nc2ccccn2)c(C)c1	3.51%
Cc1ccc(S(=O)(=O)NCC(=O)OCC(=O)N2CCc3ccccc32)cc1	0.04%
CCCCC(=O)Nc1ccc(C(=O)NCCCn2ccnc2)cc1	-1.64%
O=C(CSc1ncnc2c1oc1ccccc12)NC1CCCC1	-1.09%
Cc1ccc(NC(=O)COC(=O)CN2CCSC2=O)cc1F	-1.26%
CCc1ccc(NC(=O)CCNS(=O)(=O)c2cccs2)cc1	-1.53%
Fc1ccccc1CNC(=S)Nc1ccc(Cl)cc1	0.3%

SMILES	inhibition
COc1ccc(-c2[nH]ncc2CN(C)Cc2cc(C)[nH]n2)c(F)c1	-3.53%
Cc1cccc(N(C)C(=O)c2cc3c(=O)[nH]c4ccc(C)cc4c3s2)c1	2.59%
CCOc1cc(/C=N/NC(=O)c2ccc(CSc3nncn3C)cc2)ccc1OCC(=O)N1CCOCC1	-1.98%
CCOc1ccccc1C1C(C(=O)OC)=CN(C)C=C1C(=O)OC	180% (active)
CCOC(=O)c1nn(-c2ccccc2F)c2nc(Nc3ccccc3)cc(=O)n12	-2.45%
N/C(=N\OC(=O)CCn1cccc(C(F)(F)F)c1=O)c1ccc(OC(F)(F)F)cc1	1.82%
CCOc1ccc(C2C3=C(CCCC3=O)N(CC(=O)O)C3=C2C(=O)CCC3)cc1	39.2% (active)
CCc1c(C)nc2cc(C)[nH]n2c1=O	27.9% (active)
CS(=O)(=O)N(CC(O)Cn1c2ccccc2c2ccccc21)c1cccc2ccccc12 (stereo not given)	-2.35%
COc1ccc(CCNC(=O)Nc2ccc3c(c2)c(=O)n(C)n3C)cc1OC	156% (active)
CCOC(=O)c1[nH]c2ccc(OC)cc2c1NC(=O)N1CCOCC1	28.4% (active)
c1ccc2c(-c3nn4nnnc4c4ccccc34)cccc2c1	1.01%
CC1CCCCC1NC(=O)CO/N=C/c1ccc(OC(F)F)cc1 (stereo not given)	-0.83%
COc1cc(Cl)c(C)cc1NC(=O)COC(=O)c1cc(SC)ccc1Cl	7.33%
COc1cccc(C(=O)N/N=C(\C)c2cccc(NC(=O)c3ccc(F)cc3)c2)c1OC	-1.27%
COc1ccc2[nH]c3c(C)c4cc[n+](C)cc4c(C)c3c2c1	-3.24%
CCCCN(C)CCCNC(=O)c1cc(-c2cccs2)nc2ccccc12	140% (active)
Cn1nc(N)c2ncc(C(Cl)(Cl)Cl)nc21	-3.83%
O=[N+]([O-])c1cccc(/C=N/Nc2ncc(Br)cn2)c1	144% (active)
CC1(C(=O)NCc2ccc(F)c(F)c2)Cc2c(-c3ccc4c(c3)OCO4)ccnc2O1 (stereo not given)	44.6% (active)
c1ccc(-c2cc(N3CCCCC3)c3ccccc3n2)cc1	0.14%
CCNC(=S)N(CCN(CC)CC)Cc1cc2cc3c(cc2[nH]c1=O)OCCO3	22%
Cc1ccc(NC(=O)c2cccnc2C(=O)Nc2ccc(C)cc2)cc1	4.35%

SMILES	inhibition
O=C(NCCc1ccccn1)c1cc(-c2ccc(Cl)cc2)nc2ccccc12	-0.88%
COc1ccc2c(c1)c1nc3n(c(=O)c1n2CC(=O)Nc1ccccc1)CCS3	8.41%
Oc1c(Cl)cc(Cl)c(Cl)c1Cc1c(O)c(Cl)cc(Cl)c1Cl	0.15%
CN(C(=O)c1cccc(NC(=O)Cc2ccc(NC(=O)C3CCCN(C(=O)C4CC4)C3)cc2)c1)C1CC1 (stereo not given)	0.61%
COCCCNC(=O)/C(C#N)=C/c1c(N2CCCCCC2)nc2ccccn2c1=O	74.5% (active)
Cc1ccc(-c2nc3ccccc3c(=O)n2-c2ccc(Br)cn2)cc1	27.5% (active)
O=C(CN(C(=O)c1nsc(Cl)c1Cl)c1cccc(F)c1)NC1CCCC1	0.07%
O=C(NNC(=O)C1CCN(c2ncccn2)CC1)c1ccccc1	1.54%
Cc1ccc(C)c(NC(=O)c2ccc(OC(=O)c3ccco3)cc2)c1	3.01%
CSc1nnc(-c2ccncc2)n1CCCN1CCCC1=O	0.93%
COC(=O)COc1cc(C)cc2oc(=O)c3c(c12)CCCC3	28.4% (active)
Cc1oc(CC(C)C)c(CN2CCCC2)c1C(=O)O	-9.07%
O=C1C2C3C=CC(C3)C2C(=O)N1c1ncc([N+](=O)[O-])s1 (stereo not given)	0.42%
Cc1c(C(=O)CN2CCOCC2)[nH]c2ccccc12	-0.51%
CC(NC(=O)COc1ccc(-c2ccccc2)cc1)C1CCCO1 (stereo not given)	0.11%
CCCCNCc1ccc(SC)cc1	-1.81%
CCN1CCN(C(=O)c2cc3cc4ccc(OC)cc4nc3s2)CC1	43.9% (active)
S=c1[nH]nc(Nc2ccccc2)s1	3.65%
COc1ccc(C(C)C)cc1S(=O)(=O)Nc1ncn[nH]1	-1.62%
COc1ccc2c(c1)cc1n2CCN=C1NN	41.9% (active)
CCCN1CCN(C(=O)Cn2ncc3ccccc32)CC1	2.25%
